The structures appear in SMILES notation. Active and inactive are the calls of the source.

This note sets out measurements from PubChem BioAssay.

Assay [1] can be described thus: binders of probe aFSTL3 on microarray, primary screen, stem cell growth factor project, biochemical, small-molecule microarray, fluorescence 635/667 (AID 1064).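 Also: measures binding of the biotinylated anti-FSTL3 antibody to printed compounds.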 Conditions: higher = more signal.
The nature of assay [2]: binders from COS7 lysate, DM2A8 probe, primary screen, torsin A project, cell lysate, small-molecule microarray, fluorescence 635/667 (AID 1065). The conditions noted are these: higher = more signal, COS7 lysate expressing mutant human TOR1A.
A short description of assay [3]: binders of probe aFGF2 on microarray, primary screen, stem cell growth factor project, biochemical, small-molecule microarray, fluorescence 635/667 (AID 1067).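 Also: measures binding of biotinylated aFGF2 protein to printed compounds on slides; z-score merges feature fluorescence and signal-to-noise across triplicate slides.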 Conditions: higher = more signal.
The nature of assay [4]: binders of probe aFGF10 on microarray, primary screen, stem cell growth factor project, biochemical, small-molecule microarray, fluorescence 635/667 (AID 1071).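 Also: score merges 667 nm spot intensity and signal to noise from triplicate slides.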 Conditions: higher = more signal.
Assay [5] has as its target Neurogenic locus notch homolog protein 2 (Homo sapiens) (UniProt Q04721). Description: Notch2 binders on small-molecule microarrays, primary screen, biochemical, small-molecule microarray, 635 nm fluorescence, stem cell growth factors (AID 1073). Conditions: Notch2 binding, higher = more signal.
The target of assay [6] is Pro-neuregulin-1, membrane-bound isoform (Homo sapiens) (UniProt Q02297). The assay can be described thus: NRG1 binders on small-molecule microarrays, primary screen, psychiatric disease protein project, biochemical, small-molecule microarray, fluorescence 635/667 (AID 1075).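 Also: score combines 667 nm spot fluorescence with signal to noise.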 Conditions: NRG1 binding, 635 nm fluorescence, higher = more signal.
Assay [7] relates to Neuregulin-1 EGF-like domain. Description: binders of neuregulin-1 EGF-like domain, primary screen, biochemical, small-molecule microarray, 635 nm fluorescence (AID 1081).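 Also: binding of the protein to compounds printed on small-molecule microarray slides.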 The conditions noted are these: small-molecule microarray binding, higher = more signal.
Assay [8] is described as follows: FRG1 promoter luciferase signal modulators, primary screen, FRG1 inhibition for FSHD, cell-based, C2C12 myotubes, firefly/Renilla luciferase, luminescence (AID 1084). The conditions noted are these: higher = more signal, called active from +8 up or from −8 down.
Assay [9] can be described thus: binders of probe aFST on microarray, primary screen, stem cell growth factor project, biochemical, small-molecule microarray, fluorescence 635/667 (AID 1086).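 Also: score merges 667 nm fluorescence with signal-to-noise of each printed compound spot.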 Conditions: higher = more signal.
The nature of assay [10]: binders of probe aHhip on microarray, primary screen, stem cell growth factor project, biochemical, small-molecule microarray, fluorescence 635/667 (AID 1087).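 Also: score merges spot fluorescence at 667nm with spot signal to noise ratio.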 Conditions: higher = more signal.
Assay [11] deals with PRMT1 (protein arginine N-methyltransferase 1). The assay can be described thus: PRMT1 binders on small-molecule microarrays, primary screen, biochemical, small-molecule microarray, 635 nm fluorescence (AID 1088).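 Also: binding of Prmt1 protein to compounds spotted on small-molecule microarray slides.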 Conditions: small-molecule microarray binding, higher = more signal.
Assay [12] can be described thus: yeast growth modulation, basal conditions, primary screen, YJM789 clinical isolate, OD600, 24 h (AID 1089).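 Also: growth of clinical yeast isolate S. cerevisiae YJM 789 seeded 1000 cells per well; test concentration not given here.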 Conditions: S. cerevisiae YJM789 growth, higher = more signal, called active from +8 up or from −8 down.
Assay [13] can be described thus: fission yeast growth modulation, primary screen, strain 972, OD600, 24 h, no modulator (AID 1090).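 Also: basal condition with compound alone and no growth modifier present; test concentration not given here.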 The conditions noted are these: S. pombe 972 growth, higher = more signal, called active from +8 up or from −8 down.
Assay [14] can be described thus: S. cerevisiae growth modulation with rapamycin, primary screen, strain BY4716, OD600, 96 h (AID 1091). Also: test concentration not given here. The conditions noted are these: higher = more signal, called active from +8 up or from −8 down.
In assay [15] the target is Torsin-1A-interacting protein 2 (Homo sapiens) (UniProt Q8NFQ8). Description: LULL1 binders on small-molecule microarray, primary screen, cell lysate, human LULL1 lysate, 635/667 nm fluorescence (AID 1092).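 Also: probe is lysate of COS7 cells overexpressing human LULL1; score merges per-feature 667 nm fluorescence with signal-to-noise.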 The conditions noted are these: hLULL1 lysate binding, 635 nm fluorescence, higher = more signal.
Assay [16] is described as follows: E. coli growth modulation, two-sided OD650, primary screen, E. coli filamentation project, strain DRC41, 24 h (AID 1093).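 Also: MC1000 strain lacking acrAB efflux and sulA so SOS filamentation is blocked; test concentration not given here.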 Conditions: OD650, 24 h, higher = more signal, called active from +8 up or from −8 down.
Assay [17] is described as follows: small-molecule microarray binders of probe aLefty2, primary screen, biochemical, biotinylated probe, 635/667 nm fluorescence (AID 1094).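 Also: score merges spot fluorescence near 667 nm with spot signal-to-noise ratio.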 The conditions noted are these: higher = more signal.
In assay [18] the test system is Noggin (protein binding on small-molecule microarray). The assay can be described thus: Noggin binders on small-molecule microarray, primary screen, biochemical, 635/667 nm fluorescence (AID 1095).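 Also: score merges 667 nm feature fluorescence with signal to noise over triplicate slides.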 Conditions: 635 nm fluorescence, higher = more signal.
Assay [19] concerns the target Neurogenic locus notch homolog protein 3 (Homo sapiens) (UniProt Q9UM47). Description: NOTCH3 binders on small-molecule microarray, primary screen, biochemical, 635/667 nm fluorescence (AID 1096). Conditions: NOTCH3 binding, 635 nm fluorescence, higher = more signal.
Assay [20] can be described thus: small-molecule microarray binders of probe aEGFR, primary screen, biochemical, biotinylated probe, 635/667 nm fluorescence (AID 1097).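 Also: probe is a biotinylated anti-EGFR antibody binding compounds printed on slides; score combines fluorescence near 667 nm and signal to noise of each spot.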 The conditions noted are these: higher = more signal.

Neurogenic locus notch homolog protein 2 (Homo sapiens), sequence (Q04721 whole entry, looked up, canonical isoform): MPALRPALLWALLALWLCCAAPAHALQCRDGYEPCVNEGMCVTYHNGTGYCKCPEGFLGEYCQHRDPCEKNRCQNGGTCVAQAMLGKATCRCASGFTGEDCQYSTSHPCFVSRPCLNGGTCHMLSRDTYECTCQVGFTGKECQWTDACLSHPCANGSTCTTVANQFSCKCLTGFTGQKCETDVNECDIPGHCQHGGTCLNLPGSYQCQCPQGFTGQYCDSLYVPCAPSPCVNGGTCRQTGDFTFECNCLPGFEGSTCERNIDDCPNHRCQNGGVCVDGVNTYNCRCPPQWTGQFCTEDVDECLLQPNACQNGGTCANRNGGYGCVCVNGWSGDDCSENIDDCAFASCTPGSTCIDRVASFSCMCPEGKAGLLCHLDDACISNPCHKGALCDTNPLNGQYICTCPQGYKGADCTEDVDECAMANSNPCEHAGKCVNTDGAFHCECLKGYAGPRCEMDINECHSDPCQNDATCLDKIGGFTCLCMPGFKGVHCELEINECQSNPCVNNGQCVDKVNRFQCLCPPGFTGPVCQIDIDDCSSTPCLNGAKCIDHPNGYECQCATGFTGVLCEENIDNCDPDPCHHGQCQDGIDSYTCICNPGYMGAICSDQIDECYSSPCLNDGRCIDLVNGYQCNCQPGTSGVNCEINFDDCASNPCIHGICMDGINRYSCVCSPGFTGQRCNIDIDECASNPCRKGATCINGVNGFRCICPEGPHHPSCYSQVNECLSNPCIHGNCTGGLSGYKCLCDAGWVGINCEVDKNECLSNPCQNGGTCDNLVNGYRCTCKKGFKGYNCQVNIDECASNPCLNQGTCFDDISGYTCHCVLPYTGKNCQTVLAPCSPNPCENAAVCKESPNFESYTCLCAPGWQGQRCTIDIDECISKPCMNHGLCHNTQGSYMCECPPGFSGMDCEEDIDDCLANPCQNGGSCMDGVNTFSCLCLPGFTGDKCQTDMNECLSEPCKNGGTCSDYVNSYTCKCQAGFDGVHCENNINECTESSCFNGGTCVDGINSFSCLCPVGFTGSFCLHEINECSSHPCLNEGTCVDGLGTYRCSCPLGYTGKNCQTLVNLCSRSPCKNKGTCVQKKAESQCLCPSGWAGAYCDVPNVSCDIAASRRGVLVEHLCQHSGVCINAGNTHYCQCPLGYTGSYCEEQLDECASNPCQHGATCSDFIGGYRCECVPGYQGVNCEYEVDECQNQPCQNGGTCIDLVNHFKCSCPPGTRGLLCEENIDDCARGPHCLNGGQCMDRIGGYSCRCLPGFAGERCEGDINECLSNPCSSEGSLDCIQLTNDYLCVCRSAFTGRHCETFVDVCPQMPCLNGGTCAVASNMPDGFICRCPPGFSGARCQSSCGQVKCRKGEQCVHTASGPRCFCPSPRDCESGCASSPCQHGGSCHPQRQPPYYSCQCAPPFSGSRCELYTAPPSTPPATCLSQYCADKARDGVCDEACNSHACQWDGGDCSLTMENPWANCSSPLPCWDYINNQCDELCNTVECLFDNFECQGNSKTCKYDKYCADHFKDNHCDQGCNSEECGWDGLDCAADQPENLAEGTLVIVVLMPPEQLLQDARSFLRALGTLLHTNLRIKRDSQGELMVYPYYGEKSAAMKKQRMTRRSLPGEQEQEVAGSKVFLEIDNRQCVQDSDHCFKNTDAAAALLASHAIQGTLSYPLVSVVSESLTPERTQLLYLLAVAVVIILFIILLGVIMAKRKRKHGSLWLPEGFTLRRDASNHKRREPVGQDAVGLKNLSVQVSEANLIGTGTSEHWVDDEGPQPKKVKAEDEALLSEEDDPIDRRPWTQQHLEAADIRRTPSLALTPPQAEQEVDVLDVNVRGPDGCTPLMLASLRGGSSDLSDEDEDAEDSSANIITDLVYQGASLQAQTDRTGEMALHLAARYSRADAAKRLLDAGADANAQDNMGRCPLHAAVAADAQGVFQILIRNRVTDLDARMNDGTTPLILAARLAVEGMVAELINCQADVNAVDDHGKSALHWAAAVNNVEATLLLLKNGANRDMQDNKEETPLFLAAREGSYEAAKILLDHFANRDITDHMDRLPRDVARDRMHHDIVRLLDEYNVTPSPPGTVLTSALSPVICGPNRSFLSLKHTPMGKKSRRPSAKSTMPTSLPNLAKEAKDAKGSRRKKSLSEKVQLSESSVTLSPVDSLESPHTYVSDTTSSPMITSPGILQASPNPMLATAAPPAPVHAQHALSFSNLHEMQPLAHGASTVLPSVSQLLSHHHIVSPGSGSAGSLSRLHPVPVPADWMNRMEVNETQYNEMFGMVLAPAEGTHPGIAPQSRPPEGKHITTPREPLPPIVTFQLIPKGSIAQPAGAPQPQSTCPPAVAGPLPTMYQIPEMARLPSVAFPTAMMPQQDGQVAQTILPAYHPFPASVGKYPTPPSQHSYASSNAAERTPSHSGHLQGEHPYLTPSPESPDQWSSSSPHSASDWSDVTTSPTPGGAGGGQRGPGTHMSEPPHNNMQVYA
Pro-neuregulin-1, membrane-bound isoform (Homo sapiens), sequence (Q02297 whole entry, looked up, the tested form may be a part, canonical isoform): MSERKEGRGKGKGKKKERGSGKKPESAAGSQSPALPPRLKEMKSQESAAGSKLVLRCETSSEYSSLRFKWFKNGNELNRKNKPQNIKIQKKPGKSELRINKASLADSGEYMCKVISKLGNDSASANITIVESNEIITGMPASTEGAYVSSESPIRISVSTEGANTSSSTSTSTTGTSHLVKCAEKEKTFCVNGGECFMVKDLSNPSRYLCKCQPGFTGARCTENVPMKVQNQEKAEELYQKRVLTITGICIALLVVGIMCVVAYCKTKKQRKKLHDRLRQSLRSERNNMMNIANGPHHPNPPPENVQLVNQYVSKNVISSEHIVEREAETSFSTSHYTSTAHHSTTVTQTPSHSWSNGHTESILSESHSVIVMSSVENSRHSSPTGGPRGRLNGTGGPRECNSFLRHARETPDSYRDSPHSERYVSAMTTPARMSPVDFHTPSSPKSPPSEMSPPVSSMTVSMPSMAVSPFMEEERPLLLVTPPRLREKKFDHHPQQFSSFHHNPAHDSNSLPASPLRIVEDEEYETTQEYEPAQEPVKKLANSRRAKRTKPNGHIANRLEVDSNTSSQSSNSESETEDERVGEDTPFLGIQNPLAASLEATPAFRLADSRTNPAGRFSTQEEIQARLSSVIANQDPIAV
Torsin-1A-interacting protein 2 (Homo sapiens), sequence (Q8NFQ8 whole entry, looked up): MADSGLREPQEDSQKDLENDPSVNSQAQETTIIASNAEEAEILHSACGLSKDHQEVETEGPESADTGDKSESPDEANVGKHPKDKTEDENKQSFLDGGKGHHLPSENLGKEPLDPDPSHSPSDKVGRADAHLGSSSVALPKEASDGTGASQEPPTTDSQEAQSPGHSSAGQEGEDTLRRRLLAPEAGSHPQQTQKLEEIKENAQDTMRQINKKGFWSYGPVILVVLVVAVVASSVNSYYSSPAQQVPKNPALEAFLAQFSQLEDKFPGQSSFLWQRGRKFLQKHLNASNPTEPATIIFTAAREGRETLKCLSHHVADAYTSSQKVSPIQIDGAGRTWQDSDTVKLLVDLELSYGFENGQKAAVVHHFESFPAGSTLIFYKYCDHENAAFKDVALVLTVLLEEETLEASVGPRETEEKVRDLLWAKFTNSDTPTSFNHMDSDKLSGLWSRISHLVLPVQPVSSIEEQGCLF

Take `CCCNC(=O)[C@@]1(C)c2ccccc2C(=O)N(c2ccc(C)cn2)[C@H]1c1ccc(CO)cc1`: the composite z-score is 0.294 in assay [1]; 0.0231 in [2]; -0.0692 in assay [3]; -0.281 in assay [4]; 0.0657 in assay [5]; 0.638 in assay [6]. In addition, the composite z-score in [7] is 0.781; in [9] it was -0.215; in [10], -0.219; in [11] it was -0.266; in assay [15], 3.4; in assay [17], -0.0352. Moreover, the composite z-score in assay [18] is 0.146; in [19] it was -0.0421; in [20] it was -0.0828. Further, the z-score in assay [8] is 0.683 (inactive); in assay [12], -0.788 (inactive); in assay [13], -0.164 (inactive); in assay [14] it was -0.145 (inactive); in assay [16] it was -0.618 (inactive).
Consider `C=CCN1Cc2ccccc2[C@@H]2OC(c3ccc(OCCCO)cc3)=N[C@]2(CC=C)C1=O`, for which the composite z-score in assay [1] amounted to 1.41; in assay [2], 0.629; in assay [3] it was 0.32; in assay [4], 0.0911; in assay [5], 0.848; in [6], 0.955. For the same compound, the composite z-score in assay [7] is 1.06; in assay [9] it was 2.47; in assay [10], -0.159; in assay [11], 1.57; in assay [15], 3.15; in [17] it was 0.188. The composite z-score amounted to 1.84 in [18], 1.03 in assay [19] and 0.434 in [20]. Also, the z-score was -0.479 (inactive) in assay [8]; -0.98 (inactive) in assay [12]; -2.8 (inactive) in assay [13]; -0.926 (inactive) in assay [14]; 0.924 (inactive) in [16].
Turning to `CC(CO)N1C(=O)[C@@H]2[C@H]3C(=O)OCC=C[C@H]3OC23C=CCN(Cn2nnc4ccccc42)C(=O)[C@@H]13` (stereo not given in full), the composite z-score in assay [1] is 0.12; in [2] it was -0.699; in assay [3] it was -0.207; in [4] it was -0.729; in assay [5] it was -1; in assay [6], 1.88. Also, the composite z-score is 0.694 in assay [7]; -0.391 in assay [9]; -0.0994 in [10]; -0.533 in assay [11]; -0.444 in assay [15]; -0.185 in assay [17]. The composite z-score in assay [18] is -0.746; in assay [19] it was -0.652; in [20], -0.292. Also, the z-score was 0.246 (inactive) in assay [8]; -0.596 (inactive) in [12]; -0.225 (inactive) in assay [13]; -0.473 (inactive) in [14]; -0.333 (inactive) in assay [16].
Turning to `CCOC(=O)C[C@H]1[C@H](OC(=O)c2ccc(C(=O)c3ccccc3)cc2)[C@@H](NC(=O)c2ccc(-c3ccccc3)cc2)c2cc(OCCCO)ccc2N1C(=O)Cc1ccc(OC)cc1`, the composite z-score in [1] was -0.258; in assay [2] it was -0.0676; in assay [3], -0.0364; in [4] it was 0.034; in assay [5], 0.618; in assay [6] it was 0.486. The composite z-score is -0.228 in [7]; 0.765 in assay [9]; 0.0976 in [10]; 0.845 in [11]; 0.861 in assay [15]; 0.259 in [17]. The composite z-score in assay [18] was 0.601; in [19], 0.378; in [20], -0.0302. Also, the z-score is -0.111 (inactive) in assay [8]; 0.233 (inactive) in assay [12]; 0.838 (inactive) in assay [13]; 0.876 (inactive) in [14]; 0.24 (inactive) in assay [16].
As for `O=C1OCCC/C=C\[C@H]2OC34C=CCN(c5ccc6ccccc6c5)C(=O)[C@H]3N(CCO)C(=O)[C@@H]4C12` (stereo not given in full), the composite z-score is 0.24 in assay [1]; -0.514 in [2]; -0.159 in assay [3]; -0.818 in assay [4]; -1.23 in [5]; 1.6 in assay [6]. Further, the composite z-score in assay [7] is 1.04; in [9] it was -0.667; in assay [10] it was -0.423; in [11] it was -0.352; in assay [15] it was 0.25; in assay [17], -0.14. Also, the composite z-score is -1.79 in assay [18], -0.858 in assay [19] and -0.335 in assay [20]. Also, the z-score in [8] is 0.751 (inactive); in [12], 0.0709 (inactive); in assay [13] it was -0.224 (inactive); in assay [14], 0.341 (inactive); in assay [16] it was 0.491 (inactive).
